# Sampled rows, rich in hits. Any-hit rate of the full collection: about 3.3%.
# Arbovirus anti: arbovirus infection inhibition; arbovirus infection cell-based antiviral screen; 200,000 tested, 0.37% active; inhibition, % at 10 µM; in the data active = inhibition above about 30%
# ROMK primary: modulators of human ROMK potassium channel. Tet-inducible ROMK, thallium flux fluorescence; actives lie on both sides. 130,000 tested, 2% active. P48048. B-score at 10 µM. AID 1918;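 active = signal ratio slope over the read window, or its plate-corrected B-score, at least 3 SD from the plate mean, either direction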;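 note: B-score of the F/F0 ratio slope over 7 to 12 s after thallium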
# Target sequence (P48048 whole entry, looked up): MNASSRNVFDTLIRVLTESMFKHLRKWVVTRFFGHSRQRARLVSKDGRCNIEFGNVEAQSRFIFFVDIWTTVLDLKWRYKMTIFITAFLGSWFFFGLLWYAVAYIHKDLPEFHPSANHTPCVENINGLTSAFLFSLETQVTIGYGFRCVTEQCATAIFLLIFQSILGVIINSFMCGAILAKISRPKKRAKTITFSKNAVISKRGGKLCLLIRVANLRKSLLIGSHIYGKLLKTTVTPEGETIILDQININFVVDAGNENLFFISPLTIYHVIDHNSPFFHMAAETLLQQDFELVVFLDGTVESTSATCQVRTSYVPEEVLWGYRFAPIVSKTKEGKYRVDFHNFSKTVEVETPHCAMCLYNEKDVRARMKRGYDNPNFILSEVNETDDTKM
# WT yeast gro inh: growth inhibition of WT yeast, mitochondrial fusion screen | 190,000 tested, 2.1% active | inhibition, % at 10 µM | AID 1362 | mitochondrial fusion phenotypic screen, WT strain; in the data active = inhibition above about 58%; tested in S. cerevisiae
# PERK inhibitor: human PERK inhibition, primary cell-based screen; Q9NZJ5; CHO PERK-DD fusion, SEAP luminescence translation reporter; inhibition, % at 5.6 µM; 220,000 tested, 0.17% active; AID 1416;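 active = inhibition above the mean inhibition of all tested compounds plus 3 SD, set separately per screening campaign, cut at about 2.9% in these data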;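 note: PERK kinase domain activated by AP20187 dimerizer at 100 nM; 0% = DMSO with dimerizer and 100% = rapamycin at 8.4 µM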
# ROMK retest: human ROMK channel modulation, retest confirmation; shares compounds with ROMK primary; ROMK thallium flux, fluorescence ratio; stronger effect = lower value; normalized thallium flux (F/F0 slope) at 10 µM; 3,000 tested, 54% active; AID 1917;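 active = Flux at 10 µM at least 3 SD below or above vehicle control mean in one or both replicates; inconclusive = no clear call, values can overlap the other calls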
# * marks the source's active call; other numbers are inactive results; ? = inconclusive; nt = not tested or not shown.
SMILES,Arbovirus anti,ROMK primary,WT yeast gro inh,PERK inhibitor,ROMK retest
COc1ccc(-n2c(SCc3nnc(-c4ccccc4)o3)nnc2-c2ccccc2)cc1,-1,nt,8,0,0.064*
O=C(CCl)NC(Cc1ccccc1)c1ccccc1 (stereo not drawn),12,-0.4,-14,1,0.087
CCCCCOc1ccc(Br)cc1CSC(=N)N,-43,nt,65*,-1,0.042*
CCn1c2ccccc2c2cc(CN3CCN(S(C)(=O)=O)CC3)ccc21,-20,nt,7,-1,nt
CC1(C)Cc2c(C#N)c(NC3CCCCC3)nc(-c3ccco3)c2CO1,12,nt,7,1,nt
CCCC(C(=O)NC1CCCC1)N(Cc1cccs1)C(=O)c1snc(C(N)=O)c1N (stereo not drawn),2,nt,7,-1,0.075
CCCCC1CCC(c2nc(-c3cccnc3)no2)CC1 (stereo not drawn),12,nt,68*,1,0.08
O=C(Nc1cccc(N=Cc2cc(Br)cc(Br)c2O)c1)c1ccco1,-24,nt,33,1,0.11*
CCOc1ccc(Oc2c(/C=N/NC(N)=O)c(C)nn2-c2ccccc2)cc1,7,nt,27,-1,nt
O=C(CCc1ccccc1)Nc1ccc2ccccc2n1,-5,0.46,21,0,nt
O=C(Nc1ccc(S(=O)(=O)Nc2ccc(F)cc2)cc1)c1ccc(CN2CCOCC2)cc1,1,-3.4*,-25,-1,?
Cc1ccc(SCCN)cc1C,3,-3*,-3,0,0.068*
c1ccc2c(-c3nc4ncccc4o3)cccc2c1,-6,nt,14,-1,nt
CSC1=NC(C(Cl)(Cl)Cl)N=C(c2ccc(C)cc2)N1 (stereo not drawn),-2,2.7*,-13,0,0.1*
Cc1noc(C)c1CS(=O)(=O)c1ccc(Br)cc1,-1,nt,-4,1,0.082
CCOc1ccc(NC(=O)NC(=O)N(C)S(=O)(=O)c2ccc(C)cc2)cc1,-2,-2*,4,1,0.077
CC[n+]1c(/C=C/C=C/N(C(C)=O)c2ccccc2)sc2cc(OC)ccc21,-24,-0.97,25,0,nt
Cc1ccc(N2C(=O)C3ON(c4ccccc4)C(c4ccncc4)C3C2=O)cc1 (stereo not drawn),0,0.56,-13,1,nt
CCCCCCOc1ccc(C(=O)O)cc1,nt,nt,nt,1,nt
C=CCn1c(SCC(=O)N2CCc3ccccc3C2)nc2sc(CC)cc2c1=O,14,nt,21,0,0.082
CC1(C)CC(CC(=O)O)(c2ccccc2)CCO1 (stereo not drawn),10,nt,-12,1,0.072
Cc1ccc(/C=C2/C(=O)ON=C2c2ccccc2)o1,nt,nt,nt,1,0.04*
Cn1nc(C(=O)N2CCN(C(c3ccccc3)c3ccccc3)CC2)c2ccccc2c1=O,nt,nt,nt,0,0.06*
Cc1ccnc(NS(=O)(=O)c2cccs2)c1,4,nt,20,1,nt
O=C(O)c1cc(-c2ccc(/C=C3/SC(=S)N(Cc4ccccc4)C3=O)o2)ccc1Cl,9,-4*,60*,0,0.043*
SMILES,Arbovirus anti,ROMK primary,WT yeast gro inh,PERK inhibitor,ROMK retest
CCOc1cc(CNCCO)cc(Br)c1OCc1ccc(Cl)cc1,-33,nt,11,-2,nt
COC(=O)CSC1=C(C#N)C(c2ccc(C)o2)CC(=O)N1 (stereo not drawn),-19,2.7*,9,1,0.077
CC(C)(C)c1ccc(-c2cn(-c3ccc(Br)cc3)c3[n+]2CCCS3)cc1,-8,-2.5*,5,1,0.055*
O=C(NNC1CC(=O)N(c2ccccc2)C1=O)c1cccnc1 (stereo not drawn),nt,nt,nt,2,0.074
Cc1ccccc1NC(=O)CS(=O)(=O)c1cn(CC(=O)N2CCOCC2)c2ccccc12,6,2*,-11,-1,0.073
CCOC(=O)c1c(/N=C/c2ccc(OC)cc2O)sc2c1CCN(C)C2,nt,nt,nt,1,nt
Cc1occc1C(=O)N/N=C/c1ccccn1,0,-0.27,-6,0,nt
CC(=O)NC12CC3CC(C1)CC(C(=O)OCC(=O)NC(=O)c1cccn1C)(C3)C2,7,-0.34,0,1,nt
COc1ccc(OC)c(N(CC(=O)Nc2ccc3c(c2)OCO3)S(=O)(=O)c2ccccc2)c1,-7,-2.8*,14,0,0.075
Cc1ccc(C(=O)C[n+]2cc(Br)cc(Br)c2)cc1,nt,nt,nt,1,nt
NC(=O)CSc1nnc(SCc2ccc(F)cc2)s1,-3,0.063,-1,1,nt
Cc1nc([N+](=O)[O-])c(Sc2nc3ccccc3n2C)n1Cc1ccccc1,-29,-3*,-16,-1,0.056*
CCCc1nc2sc3c(c2c(=O)n1NC(=O)c1ccco1)CC(C)(C)OC3,5,1.7,-12,-1,nt
CCSc1nnc(NC(=O)C(C(F)(F)F)C(F)(F)F)s1,10,-0.03,-6,0,nt
NNC(=O)c1cccc(COc2ccccc2Br)c1,-25,nt,44,0,nt
CCSC1(SCC)N=C(N)C2(C#N)C(c3ccc(F)cc3)C12C#N (stereo not drawn),-1,nt,0,0,?
O=C(COC(=O)CCc1c[nH]c(=O)[nH]1)Nc1ccccc1,-2,nt,2,2,nt
COc1ccc(CNc2nc3nc4c(c(=O)n3[nH]2)CCC4)cc1,2,nt,4,1,nt
COc1ccc(C(=O)/C(=C\c2ccco2)N2C=CC=CC2=C(C#N)C#N)cc1,-31,nt,8,0,0.038*
O=C(O)CCC(=O)Nc1ccc(N2CCCCCC2)cc1,12,5.1*,-1,1,0.075
CN1CC=C2C(C#N)=C(N)C(C#N)(C#N)[C@H](c3cccs3)[C@H]2C1,-8,-1.6,2,1,nt
CCCCNC(=O)/C(=C/c1ccccc1)NC(C)=O,3,-0.57,-10,1,nt
Clc1ccc2c(c1)CNc1c(ncnc1N1CCOCC1)O2,-5,nt,-6,1,nt
Cc1ccc(NC(=O)CCN2CCN(C/C=C/c3ccccc3)CC2)cc1C,1,-3.1*,2,-1,0.048*
O=C(N=Nc1c(O)n(Cc2ccccc2)c2ccccc12)c1ccc(O)cc1,-29,0.19,57,-1,nt
SMILES,Arbovirus anti,ROMK primary,WT yeast gro inh,PERK inhibitor,ROMK retest
Cc1noc(/C=C/c2ccco2)c1S(=O)(=O)N1CCC(C(=O)N2CCc3ccccc3C2)CC1,4,nt,19,0,nt
O=C(NCc1ccco1)C(c1ccc(F)cc1)N(CC1CCCO1)C(=O)Cn1nnc2ccccc21 (stereo not drawn),7,nt,-5,-1,nt
CC1CCCCN1C(=O)Nc1cccc(C(F)(F)F)c1 (stereo not drawn),3,0.63,-17,0,nt
O=C(O)CCCCCN1C(=O)C2CCCCC2C1=O (stereo not drawn),-4,0.7,-4,1,nt
C=CCOc1ccc(Br)cc1CNC(C)(C)CO,-2,nt,4,1,nt
O=C(CS(=O)(=O)Cc1ccccc1)N1CCN(c2cccc(C(F)(F)F)c2)CC1,10,-3.2*,7,1,?
CCCCNC(=O)/C(C#N)=C/c1ccc(F)cc1F,-5,-7.8*,1,1,0.046*
COc1ccc2nc3c(cc2c1)c(NC(=O)c1cccs1)nn3CC(C)C,-8,nt,-18,-2,0.072
CCSc1nnc(NC(=O)NCC(F)(F)F)s1,7,2.6*,0,1,0.078
CC(=O)c1cc(C#N)c(SCc2ccccc2)nc1C,11,0.31,12,1,nt
